# Experimental data published in the supplement of paper PMC3334620.
# In all, about 33,000 sequences were measured (“E-score (-0.5 to 0.5)”: median about -0.04, highest 2% from about 0.36 on). Many of the other results were omitted from the sample, so the highest values are more common in it than they were.
# Molecular target: T1, Hmlalpha2 (UniProt P0CY09)
# T1 sequence: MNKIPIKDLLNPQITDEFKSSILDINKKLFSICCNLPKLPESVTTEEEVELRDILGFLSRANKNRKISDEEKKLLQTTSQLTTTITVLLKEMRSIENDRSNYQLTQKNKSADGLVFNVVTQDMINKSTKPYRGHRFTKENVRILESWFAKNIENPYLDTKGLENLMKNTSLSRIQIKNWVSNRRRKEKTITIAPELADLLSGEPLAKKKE
# Experiment: PBM E-score (8-mer binding enrichment) (E-score (-0.5 to 0.5)); higher = stronger / more preferred TF binding
# Conditions: protein concentration: 200 nM; construct: GST-full length
# Procedure: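 Universal 'all 10-mer' protein binding microarrays (Agilent AMADID 015681) probed with GST-tagged S. cerevisiae TFs (full-length or DBD) made by in vitro transcription/translation (PURExpress), about 100-200 nM. Bound TF was detected with fluorescent anti-GST. Each ungapped 8-mer (which stands for itself and its reverse complement) is scored by the PBM enrichment score (E-score), a modified Wilcoxon-Mann-Whitney statistic from -0.5 to +0.5, computed with the Universal PBM Analysis Suite. Scale: above 0.35 generally sequence-specific binding.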
row,Sequence,PBM E-score
1,AGAAGGCC,-0.213
2,CGAAGAGC,-0.12
3,ACTGTTAA,0.208
4,CTTGTTAC,0.274
5,ATGTAGAC,0.391
6,GGCGCGTA,0.255
7,GATTTAGA,-0.00065
8,GTCATCGA,-0.0402
9,CTAACATA,0.273
10,ATCAAGTA,0.217
11,GATAACGC,0.199
12,GTACACGA,0.425
13,AGCATGAT,0.0873
14,AGATGTTC,0.0875
15,GGTATGTA,0.4
16,GCGTAAAC,0.404
17,GACATGTC,0.327
18,CACATATA,0.311
19,TGAATACA,0.397
20,AAAGCACA,0.123
21,AGTAATAC,0.211
22,AAGGTCCG,-0.108
23,ACGTAAGC,0.0597
24,ACAACATG,0.451
25,CCGTTTAG,-0.0825

row,Sequence,PBM E-score
1,CCCAGAAA,-0.0348
2,GGGGAGTA,-0.225
3,CATTACAC,0.474
4,ACATGCCG,0.356
5,CGTTTAAC,0.365
6,ACGTGTAC,0.382
7,ACGGCGAT,-0.0673
8,GCGCCAGA,-0.138
9,AACATGGC,0.406
10,AGGTCCAA,-0.112
11,ATGTTAAT,0.447
12,ATCGACCG,-0.223
13,ACCTAAAC,0.098
14,GCTACACA,0.323
15,ACGCTATA,0.0242
16,AGCACGCT,0.00597
17,CGTTTTTA,0.253
18,ACTGTAAT,0.251
19,GTTATGAA,0.186
20,CCGTGTCC,0.0408
21,TCCCAGGA,-0.361
22,CCGCTCTC,-0.296
23,AAACACAT,0.314
24,ACAACAAG,0.298
25,ACTGTTCG,0.0673

row,Sequence,PBM E-score
1,AGATTACC,0.0994
2,ACTACATA,0.378
3,ACGCTTGC,-0.0163
4,AAGACAGT,-0.0478
5,CCCTTGTA,0.328
6,ACACGCAT,0.388
7,ATCGCGGA,-0.302
8,AGGTAAAC,0.26
9,CTATTCCC,-0.203
10,GATGTGGA,-0.0421
11,CTACATAC,0.327
12,AAGCCCTA,0.0656
13,CGCATGTA,0.422
14,ACTACGCT,0.106
15,GAAGCTAA,-0.0677
16,ATGACGCC,-0.105
17,ACACGACG,0.42
18,GGTAAACA,0.333
19,ACATGTCG,0.343
20,AATTACAC,0.467
21,CAGTACAG,0.0351
22,GATATACA,0.339
23,GATGTGTA,0.38
24,CTGCGAAA,0.0491
25,AGTAACAT,0.295

row,Sequence,PBM E-score
1,ACTTACAA,0.29
2,ACACCGCG,0.15
3,CATGTTAC,0.41
4,AGTAGAGG,-0.226
5,AGACCACT,-0.00203
6,AATTTACT,0.296
7,CTGCAAAG,-0.0914
8,CCCAATCC,-0.281
9,AGTATGTG,0.115
10,ACCACCGT,-0.0982
11,AAATTTAT,0.201
12,ATAGCGAC,0.106
13,ATAATAAC,0.187
14,AGAATACG,0.192
15,TGTACAAA,0.422
16,TACGTATA,0.327
17,CCCGGTTC,-0.22
18,GCTTACAA,0.275
19,AACAGCTA,0.115
20,CACACAAC,0.27
21,AGAACCAT,0.116
22,ACCTGAGT,0.0645
23,GCACGGTA,-0.0709
24,ACATGAAC,0.366
25,CCAGGTAC,-0.122

row,Sequence,PBM E-score
1,ATATGTAA,0.416
2,GTTGTTAA,0.359
3,TCAGGAGA,-0.123
4,AGCGTAAA,0.22
5,AACTTCAC,0.121
6,TAAGTGGA,0.0716
7,AAGCCAAC,0.00741
8,GGTGAGTA,0.135
9,ACGATGTG,0.19
10,CTTGCTTC,0.0506
11,CCGTTAAC,0.0773
12,AGTAATCA,0.199
13,CTTACGCA,0.341
14,CTCCTCGC,-0.164
15,CCTTGATC,-0.0105
16,ACTCATAC,-0.00755
17,ATCGCTGC,-0.136
18,CGTGTCAA,0.438
19,AAATACAG,0.172
20,CGTAATCC,0.309
21,ATCGCTCG,-0.128
22,AAACCGAG,-0.204
23,CGCACCGC,-0.177
24,CGTTATAA,0.222
25,GCCATTTA,0.00861

row,Sequence,PBM E-score
1,CCATGTTC,0.275
2,GTTGTGCA,-0.00044
3,CAAGGTCA,-0.102
4,AAGTAAGA,0.0354
5,AAGTGTAC,0.0982
6,CTCGAGTC,-0.178
7,CTTGGCAA,-0.143
8,GAATACAC,0.451
9,ACGACCCA,-0.0906
10,CGAAACCC,-0.121
11,GCTCAGAA,-0.0102
12,ATGTTATG,0.425
13,ACGCGATA,0.324
14,ACTATGTC,0.165
15,GACCTCGC,-0.148
16,ATGTCAAT,0.4
17,CCACGACA,-0.103
18,CAGTTCTC,-0.179
19,ACCGTGAT,-0.0701
20,GTGTACAC,0.415
21,GTGTTGAA,0.398
22,ATACCTCA,-0.072
23,ACTTAACT,0.159
24,CGCCACAG,-0.0887
25,CGTTAAAA,0.272

row,Sequence,PBM E-score
1,CTTGTACC,0.0814
2,TCACAGCA,0.0289
3,TAATTATA,0.245
4,CAATTACA,0.445
5,CCACGCAC,-0.0131
6,CCCATTCG,-0.0725
7,ACATGGGA,0.33
8,CCATGTAG,0.416
9,CAACTGCG,-0.126
10,ATTACAAA,0.414
11,ACAATTTA,0.173
12,ACGTATTA,0.345
13,ATACAGAA,0.199
14,TCGACAGA,-0.0778
15,ACACGGAA,0.376
16,ATGCGAGG,-0.117
17,AAATTTAC,0.375
18,AATATGTC,0.167
19,CTACACCA,0.165
20,GCCTGCCA,-0.0217
21,ATGTTGAA,0.395
22,AAGATCAG,-0.187
23,GAGGTCTA,-0.0189
